This excerpt belongs to a sample that is enriched for hits.
FECH block: inhibitors of human ferrochelatase, primary screen, biochemical, purified FECH, Ni-mesoporphyrin absorbance; Ni-mesoporphyrin absorbance 550 nm; calls only at 10 µM (by protocol); hit rate 3.3% among 20,000;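 active = enzyme reaction rate more than 3 SD below the solvent-only control wells on the same plate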;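 note: lower slope than DMSO wells means FECH inhibition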
Target sequence (P22830 whole entry, looked up): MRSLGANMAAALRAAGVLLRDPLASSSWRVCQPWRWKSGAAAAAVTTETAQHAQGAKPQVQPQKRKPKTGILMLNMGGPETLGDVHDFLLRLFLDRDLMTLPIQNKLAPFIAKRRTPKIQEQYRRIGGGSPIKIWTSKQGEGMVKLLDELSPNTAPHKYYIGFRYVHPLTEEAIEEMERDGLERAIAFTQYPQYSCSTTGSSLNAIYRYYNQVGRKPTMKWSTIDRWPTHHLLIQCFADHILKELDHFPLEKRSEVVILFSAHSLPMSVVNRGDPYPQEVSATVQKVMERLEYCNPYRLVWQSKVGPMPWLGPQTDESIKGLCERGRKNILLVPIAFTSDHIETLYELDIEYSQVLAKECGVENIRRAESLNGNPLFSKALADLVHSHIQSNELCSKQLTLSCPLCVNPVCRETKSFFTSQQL
Active calls of the source: *; i = inactive; + = active, no number.

SMILES	FECH block
CC(=O)NCCc1cn(-c2ccc(-c3ncc(C)cn3)cc2)cn1	i
COc1ccccc1CNC(=O)c1nc[nH]c1C(=O)N1CCC(O)(c2ccc(Cl)cc2)CC1	+
CCOC(=O)c1cc2ccsc2n1CC(=O)Nc1ccccc1C(=O)OC	i
CCc1ccc(CN(Cc2cccnc2)Cc2ccsc2)nc1	i
Cc1ccc(-c2nc(CSc3nc4c(c(=O)[nH]3)CCCC4)c(C)o2)cc1	i
CC(=O)Nc1ccc(C)cc1S(=O)(=O)N1CCC(n2c(C)nc3cccnc32)CC1	i
CCOc1ccc(Nc2nc(N(CC)CCO)nc3c2cnn3-c2ccccc2)cc1	i
Cn1ccn2ncc(C(=O)NCCc3ccccn3)c12	+
Cc1ccc(CN2CCN(CC(=O)Nc3cccc(Cl)c3C)S2(=O)=O)cc1	i
CCc1nc2nc(C)c(NC(=O)Nc3ccc4c(c3)OCCO4)c(=O)n2[nH]1	i
CC(C)c1nccn1Cc1cc(C(=O)N(Cc2ccccn2)C2CC2)n[nH]1	i
Cc1cc(C)n(-c2ccc(C(=O)N3CCc4c(c(C(=O)O)nn4C)C3)cc2)n1	i
CCc1ccc(NC(=O)NCCn2c(-c3ccncc3)nc3cccnc32)cc1	i
CCC(=O)Nc1cccc(C(=O)NCc2sc(C)nc2CC)c1	+
COc1ccc(CN2CCCN(CC(=O)Nc3ccc4c(c3)OCCO4)S2(=O)=O)cc1	i
O=S(=O)(Cc1ccccc1)NCCn1c(-c2ccccc2)nc2cccnc21	i
Cc1cc(C)cc(-n2c(CN3CCN(S(=O)(=O)c4cccc5nsnc45)CC3)nc3cccnc32)c1	+
CCN1C(=O)c2ccccc2Sc2cc(-c3noc(-c4ccco4)n3)ccc21	i
COCC1(C(=O)N2CCC3(CC2)c2ccccc2[C@@H](N)[C@@H]3O)CCC1	i
Cc1nc(CN(C)C(=O)C2c3ccccc3-c3ccccc32)no1	i
Cc1cc(NC(=O)C(C)C)n(-c2ncnc3c2cnn3-c2ccc(F)cc2)n1	i
Cc1[nH]cnc1-c1n[nH]c(=O)n1CCc1ccccc1	i
CCOc1ccc(OCC)c(NC(=O)CN2C(=O)CN(C)C(=O)c3ccccc32)c1	i
CCCc1c(C)nc2ncnn2c1Sc1ccc(NC(=O)c2ccc(C)cc2)cc1	i
CCCc1c(C)nc2ncnn2c1Sc1ccc(NC(=O)Nc2cccc(OC)c2)cc1	+
SMILES	FECH block
Cc1cc(C)cc(NC(=O)CCc2nc(-c3cc4ccc(C)cc4[nH]c3=O)no2)c1	i
Cc1ncc(-c2c(-c3ccccc3)ncn2CCCOc2cccnc2)[nH]1	i
CCN1C(SCC(=O)Nc2c(C)cc(C)cc2C)=NS(=O)(=O)c2ccccc21	+
CCCc1cc(Sc2ccc(NC(=O)c3cccc(C)c3)cc2)n2ncnc2n1	i
Cn1nc(C(=O)O)c2c1CCN(C(=O)CC(c1ccccc1)c1ccco1)C2 (stereo unspecified)	i
O=C(NC1CCCCC1)c1nc[nH]c1C(=O)NC1CCc2ccccc21 (stereo unspecified)	+
Cc1ccc(NC(=O)CN2CCN(Cc3ccc(F)cc3Cl)S2(=O)=O)cc1	+
Cc1cccc(N2CCN(C(=O)C3CCCN(c4ncnc5c4nc4n5CCCCC4)C3)CC2)c1C (stereo unspecified)	i
CCCc1c(C)nc2ncnn2c1Sc1ccc(NC(=O)c2ccccc2Cl)cc1	+
Cc1ccccc1C1(O)CCN(Cc2cn[nH]c2C(=O)O)C1 (stereo unspecified)	i
Cc1ccc(C2=CC(c3ccc(Cl)cc3)n3nc(NC(=O)C(C)C)nc3N2)cc1 (stereo unspecified)	i
Cc1cc(C)cc(NC(=O)CN2C(=O)CN(C)C(=O)c3ccccc32)c1	i
O=C(NC1CCCCC1)c1nc[nH]c1C(=O)NC1CCCC1	i
COc1ccc(CCNC(=O)C2CCCN2c2nnc(N3CCCCC3=O)s2)cc1OC (stereo unspecified)	i
CCOc1ccccc1NS(=O)(=O)c1ccc2c(c1)CCN2C(=O)CCC(=O)N1CCOCC1	i
Cc1cccc(NCc2cc(=O)n3[nH]c(NCc4ccc(F)cc4)nc3n2)c1C	i
CCCc1c(C)nc2ncnn2c1Sc1ccc(NS(=O)(=O)c2ccc(C(C)C)cc2)cc1	i
O=C(NC1CCCCC1)c1nc[nH]c1C(=O)NC1CCCCNC1=O (stereo unspecified)	i
Cc1ccccc1NC(=O)N1C[C@H]2OC(=O)N(CCc3ccccn3)[C@H]2C1	i
CCc1nc2nc(C)c(NC(=O)Nc3ccc(C)c(Cl)c3)c(=O)n2[nH]1	i
Cc1nc2ncnn2c(Sc2ccccc2NC(=O)c2ccc(Br)cc2)c1C	i
COc1ccc(NC(=O)CN2CCN(Cc3ccccc3Cl)S2(=O)=O)cc1OC	i
Clc1ccc(Nc2nc(NCC3CCCO3)nc3c2cnn3-c2ccccc2)cc1 (stereo unspecified)	+
CSc1ccc(CN(C(=O)CN(C)C2CCS(=O)(=O)C2)C2CC2)cc1 (stereo unspecified)	i
CCCCNC(=O)CC1CCN(S(=O)(=O)c2ccccc2)CC1	i
SMILES	FECH block
COCCn1c(CNS(=O)(=O)c2ccc(C)c(C)c2)nc2cccnc21	i
CC(C)CC(=O)Nc1nc2n(n1)C(c1ccccc1Cl)C=C(c1ccc(Cl)cc1)N2 (stereo unspecified)	i
Fc1cccc(Nc2nc(N3CCCCC3)nc3c2cnn3-c2ccccc2)c1	i
Clc1ccccc1CNc1ncnc2oc3c(c12)CCCC3	+
CCN(C/C=C/c1ccccc1)C(=O)Cc1c[nH]c2ccccc12	i
CN1CC(=O)N(CC(=O)Nc2ccc(F)c(F)c2)c2ccccc2C1=O	i
O=C1c2ccccc2C(=O)N1c1nc2n(n1)C(c1ccccc1)C=C(c1ccc(Br)cc1)N2 (stereo unspecified)	i
Cc1ccc(-c2nc3cccnc3n2CCNS(=O)(=O)N(C)C)cc1	i
CCN(Cc1cc(C)[nH]n1)CC1CCCO1 (stereo unspecified)	i
CC(C)(C)CNC(=O)c1[nH]cnc1C(=O)NC1CCC(O)CC1 (stereo unspecified)	i
COc1cccc(Nc2nc(NCC3CCCO3)nc3c2cnn3-c2ccccc2)c1 (stereo unspecified)	i
O=C(CCC(=O)N1CCN(CC2CCCO2)CC1)NC1CCCC1 (stereo unspecified)	+
CCOc1ccc(CCNC(=O)c2cccn2-c2nnc(N3CCCCC3)s2)cc1	i
CC(C)NC(=O)[C@@H]1C[C@H](N)CN1C(=O)c1cccc2c3c([nH]c12)CCCC3	+
COCC(C)C1CCN(C/C=C/c2ccco2)CC1 (stereo unspecified)	i
Cc1ccc(CNC(=O)CN2C(=O)C3CCCCN3C(=O)c3ccccc32)cc1 (stereo unspecified)	i
CCc1c(C)nc2ncnn2c1Sc1ccc(NC(=O)Nc2cc(C)ccc2OC)cc1	i
COc1cccc(Nc2nc(NCCCOC(C)C)nc3c2cnn3-c2ccccc2)c1	i
O=C1NCCN(C/C=C/c2ccco2)C1c1ccc(F)cc1 (stereo unspecified)	i
O=C1CN(Cc2cccc(Br)c2)S(=O)(=O)c2ccccc2N1Cc1cccc(F)c1	i
Cc1ccc(NC(=O)C(C)n2nc(-c3ccc(C)c(S(N)(=O)=O)c3)c3c(c2=O)CCCC3)c(C)c1 (stereo unspecified)	i
CN(CCOc1ccccc1)c1ncnc2[nH]ccc12	+
CCOCCCNc1nc(Nc2cc(OC)ccc2OC)c2cnn(-c3ccccc3)c2n1	i

Screens deposited in PubChem by Corson Lab, School of Medicine, Indiana University.
